Ec RNAP inh = Escherichia coli RNA polymerase inhibition. P0A8V2. E. coli RNA polymerase, fluorescence transcription assay. inhibition, %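 (tested at 10 µM)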. hit rate 0.2% among 62,000. AID 559; in the data active = inhibition above about 20%;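 also: 0% = enzyme without compound and 100% = no enzyme blank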
PTK2B oligo ant = Pyk2 (human) oligomerization antagonism. Q14289. Q293 cells, Pyk2 FERM NanoBiT luminescence; stronger effect = lower value. z-score (the deposit names both 25 µM and 10 µM). hit rate 0.83% among 99,000. AID 1347419;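 active = Z-score of -3 or lower, scaled per plate to the spread of control and sample wells; inactive = z-score above -3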;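 also: negative z-score means lost luminescence so less FERM oligomerization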
Cav3 T inh = human Cav3.2 channel inhibition, primary screen. O95180. Cav3.2-expressing cells, Fluo-4 calcium fluorescence FDSS; stronger effect = lower value. B-score at 10 µM. hit rate 4% among 100,000;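 active = single-dose well whose peak fluorescence ratio is a statistical outlier from its plate by either plate-standardised score or position-corrected B-score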
Mac1 fbg enh = enhancers of human CD11b/CD18 binding to fibrinogen; K562 CD11b/CD18 adhesion to fibrinogen, ATPlite luminescence; activation, % at 10 µM; hit rate 0.07% among 93,000; AID 1499;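 active = 10 µM primary screen giving 50% or more activity, confirmed by 40% or more on retest at that dose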
CD11b adhes inh = blocks human CD11b/CD18 adhesion to fibrinogen | P05107+P11215 | AID 1497 | K562 CD11b/CD18 adhesion to fibrinogen, ATPlite luminescence; Mn2+ added to activate the integrin | inhibition, % at 10 µM | hit rate 0.54% among 93,000;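 active = primary inhibition of 50% or more at 10 µM, then 40% or more on retest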
* hit, by the source's call; . = no result shown. A selection: hits, their analogues and other compounds. The true share with any hit is near 4.2%.

SMILES	Ec RNAP inh	PTK2B oligo ant	Cav3 T inh	Mac1 fbg enh	CD11b adhes inh
COc1ccc(/C=C2\CCc3ccccc3C2=O)cc1Cn1nc(C)cc1C	.	-1.5	-4.3*	-7	18
C=C1CCN([C@@H](CC(C)C)C(=O)N2CCCC2)S(=O)(=O)c2ccccc21	.	.	0.063	.	.
COc1ccc(C2=NOC(C)(c3nnc(-c4ccncc4)o3)C2)cc1 (configuration not stated)	.	.	0.61	.	.
O=C(CN(Cc1ccco1)C(=O)c1cccc(Cl)c1)Nc1c(Cl)cc(Cl)cc1Cl	.	-1.9	-4.5*	.	.
CC1(c2nnc(-c3cccc(Cl)c3)o2)CC(c2cccc(Cl)c2)=NO1 (configuration not stated)	.	.	0.59	.	.
CCCc1nc2ccccc2c(=O)n1NC(=O)c1c(O)c2cccc3c2n(c1=O)CCC3	9	-0.09	-8*	58	.
CSCCC(NS(=O)(=O)c1ccc(Cl)cc1)C(=O)OCC(=O)N(C(C)C)C(C)C (configuration not stated)	.	0.08	-3.4*	0	-22
C=C(c1ccc(O)cc1)c1ccc(O)cc1	6	-4.6*	-0.47	1	10
O=C(Nc1ccc2c(c1)OCCO2)C1c2ccccc2C(=O)N2CCc3ccccc3C12 (configuration not stated)	.	.	-0.046	8	7
CCCCn1nnc(NC(=O)c2ccc(-c3cccc(Cl)c3)o2)n1	.	0.61	-4.9*	.	.
CC1(C)C(=O)Nc2ccccc2N1C(=O)COC(=O)c1ccc(Cl)c(S(=O)(=O)NCc2ccccc2)c1	.	-2.4	-3.7*	-2	7
O=C(Cn1nc(C(F)(F)F)c2c1CCC2)Nc1ccccc1C(F)(F)F	.	-0.3	-2	.	.
Cc1ccccc1Nc1nc(Nc2ccccc2C)nc(SC2=NCCS2)n1	.	-1.8	-4.6*	-3	28
COc1ccc(C2C(C#N)=C(N)OC3=C2C(=O)CC(C)(C)C3)cc1Cn1nc(C)c([N+](=O)[O-])c1C (configuration not stated)	.	.	.	0	12
CCOC(=O)CN1C(=O)CN(c2ccc(C)cc2)C1=O	.	.	.	-4	0
COc1ccc(-c2ccc3oc(-c4ccc(OC)cc4)c(C#CC4(O)CCCCC4)c3c2)cc1	.	.	-0.028	.	.
O=C(COc1ccc(Cl)cc1Cl)Nc1nc2n(n1)C(c1ccccc1)CC(=O)N2 (configuration not stated)	12	-0.72	-3.7*	2	-7
Cc1cccc(N2CCN(C(=O)Cn3cccc3C(=O)c3ccccc3)CC2)c1C	.	-1	-3	0	-2
CCN(Cc1ccccc1)S(=O)(=O)c1ccc(S(=O)(=O)N(Cc2cccc(OC)c2)CC2CCCO2)cc1 (configuration not stated)	.	0.29	-6.7*	-4	8
CC(=O)N(C(C)=O)C1=C(C#N)C2(CCCCC2)Cc2ccccc21	.	-0.41	-6.3*	-4	42
C/C=C1\COC(C(=O)NCCN2CCCC2)(C(F)(F)F)C=C1C=C1CCCCC1 (configuration not stated)	.	.	-2.6	.	.
O=C(CN1C(=O)NC2(CCc3ccccc3C2)C1=O)Nc1ccc(F)cc1 (configuration not stated)	.	.	.	2	8
CCOc1ccccc1OCCCC(=O)Nc1sccc1C(N)=O	.	.	.	6	21
COc1cccc(Nc2nnc(SCc3cc([N+](=O)[O-])cc4c3OCOC4)s2)c1	.	-3.3*	.	-6	3
CCOc1ccccc1C(=O)N1c2ccccc2Sc2ccccc21	.	-1.9	-5.6*	-5	19
SMILES	Ec RNAP inh	PTK2B oligo ant	Cav3 T inh	Mac1 fbg enh	CD11b adhes inh
CC(C)n1c(-c2ccco2)csc1=Nc1cccnc1	11	-0.4	-5.2*	-5	19
CCC(=O)Nc1cc(NC(=O)CSc2ncc(-c3ccc(F)cc3)n2Cc2ccco2)ccc1C	-2	0.46	-8.8*	0	0
Cc1cc2ccccc2c(=O)n1CC(=O)NCC(=O)N1CCN(c2ccccc2F)CC1	3	0.14	-3.8*	-1	-9
CCOc1ccc(C(=O)CCc2nc3ccccc3s2)cc1	.	-3.3*	-3.5	.	.
O=C(Cn1c(=O)oc2ccccc21)Nc1nc(-c2ccccc2)cs1	.	-1.3	1.5	0	-6
COc1cccc(CN2CCN(C(=O)c3cccc4ccccc34)CC2)c1OC	7	0.68	-4.5*	1	-22
CC1=C(C(=O)Nc2ccccc2)C(c2ccc(C)o2)N2C(=O)CSC2=N1 (configuration not stated)	3	.	-7.9*	-5	0
Brc1nnc2n1-c1ccccc1Sc1ccccc1-2	.	-0.05	-0.65	.	.
Cc1ccc(C(=O)N2CCN(c3ncccn3)CC2)cc1S(=O)(=O)N1CCCCC1	.	-0.25	.	.	.
Cc1ccc(-n2nc3c(c2NC(=O)c2ccc(S(=O)(=O)N4CCOCC4)cc2)CSC3)c(C)c1	4	-0.3	-3.5	80*	-10
O=[N+]([O-])c1ccc(COc2cccc(CNc3ccc(Br)cc3)c2)cc1	.	.	.	5	11
NCCS(=O)(=O)O	.	.	0.19	.	.
COC(=O)c1cc(OC)cc(O)c1C(=O)c1c(O)cc(C)cc1O	.	.	0.36	.	.

Bioassay records as filed in PubChem BioAssay.
